Results as given in PubChem BioAssay (NCI).
Compounds without any hit were thinned out: in the full panel of roughly 83,000, 20% have a hit.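 Negative percent growth values reflect cell death: -40 means 40% of the cells present at the start died, and -100 means all died.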 Values without a mark were called inactive. Active and inactive are the calls of the source. The calls were made as follows: active = growth percent below 10; inactive = the rest.

Assays:
Test in all cases: NCI-60 one-dose screen, 48 h (100 = growth as untreated, 0 = no growth, -100 = all killed)
Conditions in all cases: 10 µM unless noted
[1] = tested on: NCI-H23 lung
[2] = tested on: NCI-H226 lung
[3] = tested on: NCI-H322M lung
[4] = tested on: HOP-62 NSCLC
[5] = tested on: NCI-H460 lung
[6] = tested on: HOP-92 NSCLC
[7] = tested on: NCI-H522 lung
[8] = tested on: A549/ATCC NSCLC
[9] = tested on: 786-0 renal
[10] = tested on: COLO 205 colon

Row | SMILES | growth [1] | growth [2] | growth [3] | growth [4] | growth [5] | growth [6] | growth [7] | growth [8] | growth [9] | growth [10]
1 | Cc1ccc2c(=O)cc(C(=O)Nc3sc4c(c3C(=O)NCc3cccnc3)CCCC4)oc2c1C | 101% | 107% | 103% | 104% | 109% | 97.3% | 100% | 98.4% | 108% | 110%
2 | CNC1=C([N+](=O)[O-])C(c2ccc(OC)cc2)C(C#N)=C(c2cccs2)O1 (stereo not given) | 103% | 99.8% | 103% | 99.6% | 109% | 125% | 102% | 102% | 110% | 111%
3 | CC[N+]1(CC)CC[N+]2(CCCC(C)CC2)CC1 (stereo not given) | 102% | 104% | 106% | 106% | 105% | 96.4% | 93.3% | 91.6% | 99.9% | 113%
4 | O=C1/C(=C/c2ccc(F)cc2)CN(C(=O)C(Cl)Cl)C/C1=C\c1ccc(F)cc1 | -48.1% (active) | 0.691% (active) | -63% (active) | -19.1% (active) | -78% (active) | -48% (active) | -58.1% (active) | -31.8% (active) | -56.2% (active) | -70.2% (active)
5 | FC(F)(F)Oc1cccc(-c2cnc3ccc(-c4ccncc4)nn23)c1 | 15.6% | 33.5% | 27.4% | 20.2% | 17.6% | 17.4% | 1.55% (active) | 11.5% | 21.1% | 16.1%
6 | N#Cc1ccc(O)c(C2=NCC(Cc3ccccc3)O2)c1 (stereo not given) | 54.5% | 65.9% | 59.9% | 24.1% | 23.5% | 65% | -17.5% (active) | 35.8% | 38.7% | 60.7%
7 | COc1ccc(C(=O)/C=C/c2ccc(N3CCCCC3)cc2)cc1OC | 92.5% | 72.7% | 91.5% | 98.3% | 97.9% | 69.9% | 84.4% | 90% | 103% | 100%
8 | COc1ccc(C2CC(c3cc(OC)c(OC)c(OC)c3)=NO2)cc1OCCCCOc1cc2c(cc1OC)C(=O)N1CCC[C@H]1C=N2 (stereo not given in full) | -16% (active) | -0.71% (active) | 17.4% | 22.8% | -14.8% (active) | 20.3% | -32.5% (active) | 20% | -35.3% (active) | -32.9% (active)
9 | O=C(N/N=C\c1ccccc1S(=O)(=O)O)N/N=C/c1ccccc1S(=O)(=O)O | 102% | 105% | 99.3% | 101% | 98.5% | 96.8% | 98.5% | 97.9% | 95% | 106%
10 | O=C(Nc1ccccc1N1CCCC1=O)c1oc2ccc(F)cc2c1-c1cnn(-c2ccccc2)c1 | 61.9% [50 µM] | 39.4% [50 µM] | 63% [50 µM] | 55.1% [50 µM] | 28.1% [50 µM] | 29.1% [50 µM] | 12.7% [50 µM] | 37.5% [50 µM] | 21.3% [50 µM] | 47% [50 µM]
11 | C=C1C(=O)O[C@H]2[C@H]1CC/C(COC(=O)/C=C\C(=O)NCc1ccc(Cn3c(=O)sn(CCCl)c3=O)cc1)=C\CC[C@@]1(C)O[C@@H]21 | 86.9% | 102% | 104% | 116% | 101% | 115% | -64.4% (active) | 111% | 83.4% | 34.8%
12 | Cc1c(CN)cc(-c2ccc(Cl)cc2)n1-c1ccccc1 | 73.8% | 38.4% | 88.4% | 91.6% | 75.5% | 90.1% | 68% | 75.2% | 90.8% | 110%
13 | CS(=O)(=O)c1nnc(-c2ccccc2)s1 | 99.4% | 113% | 111% | 85.5% | 111% | 103% | 11.6% | 87.1% | 88.7% | 77.3%
14 | C#CC#CC#CC#CC#CC#CC#CC#CC[C@@H]1OC[C@@H](COC(=O)O[C@@H](C(=O)O[C@H]2C[C@@]3(O)[C@@H](OC(=O)c4ccccc4)[C@@H]4[C@]5(OC(C)=O)CO[C@@H]5C[C@H](O)[C@@]4(C)C(=O)[C@H](OC(C)=O)C(=C2C)C3(C)C)[C@@H](NC(=O)c2ccccc2)c2ccccc2)O1 | 27.1% | 32.3% | 23.5% | 95.2% | 99.7% | 42.9% | 92.4% | 94.7% | 16.3% | 108%
